# Measured values published in ChEMBL document CHEMBL4513216, “Probing the Open Global Health Chemical Diversity Library for Multistage-Active Starting Points for Next-Generation Antimalarials” (ACS Infect Dis, 2020).
# Hit rate of the full screen: of about 68,000 compounds, about 2,700 (4%) showed an effect of 50% or more. This is one part of a sample in which strong results are shown more often than they occur.
# Tested on: Plasmodium berghei
# Assay: Screen against P. berghei liver stage (PbLuc), transformed with Luciferase, at 2uM
# Type: functional, HepG2
# Conditions: tested at 2 uM
row,Structure (SMILES),INHIBITION [%]
1,c1cnc(-c2nc(CN3CCN(CC4CC4)CC3)cs2)nc1,24.88
2,CC(C)N(CCCNC(=O)C1CCOCC1)S(C)(=O)=O,18.14
3,Cc1noc(CC2CCN(C(=O)C(c3ccccc3C)N(C)C)CC2)n1 (stereo unspecified),37
4,Cc1cccc(CN2CCc3ncnc(-c4ccsc4)c3CC2)n1,-1.33
5,O=C(c1nc(=O)[nH][nH]1)N1CCCCCC1,33.9
6,CCOc1ccc(N(CC(=O)c2ccccc2)C2=NCCCCC2)cc1,20.74
7,Cc1nc(NC(=O)c2c3c(nn2C2CCS(=O)(=O)C2)CCC3)sc1C (stereo unspecified),20.76
8,Cc1cc2nc(SCC(=O)N3CCOCC3)n(CCC(C)C)c(=O)c2[nH]1,44.15
9,CN1CCOC(CNCc2csc(C3CCCCC3)n2)C1 (stereo unspecified),16.84
10,Cc1ncsc1C(=O)N(C)Cc1ccc(Br)o1,-21.99
11,CC(C)NCC1(COc2ccccc2)C[C@@H](O)[C@@H](O)C1 (stereo partly specified),71.58
12,CC[C@@H]1N(Cc2ccc(C)s2)CCC[C@]12CCC(=O)N2C,20.42
13,CN1CCC(c2nc3ccc(-c4ccccc4)cn3n2)CC1,54.56
14,COc1cccn(CC(=O)N(C)Cc2ccoc2)c1=O,-33.11
15,CSc1ccccc1NC(=O)C1CSc2ncc(C)c(=O)n2C1 (stereo unspecified),-35.92
16,Cc1ccc(C(=O)N(C)CC(=O)NCC(F)(F)F)cn1,71.4
17,Cc1cccc(COC[C@H]2CC[C@H]3[C@H](CCN3C(=O)CC3CC3)O2)n1,9.79
18,CSc1nnc(C2CCN(C(=O)N3CCCC3)CC2)n1C,5.83
19,Cc1nc(C)n(CC2CCCCN2CC(=O)Nc2ccncc2)n1 (stereo unspecified),51.21
20,CC(=O)NC1CCCN(C(=O)NCc2cc[nH]n2)C1 (stereo unspecified),45.83
21,Cc1nc(CNC(=O)Nc2ccc(N(C)C)nc2)sc1C,74.34
22,CC(NC1CCN(CCS(C)(=O)=O)CC1)c1ccc(Cl)cc1 (stereo unspecified),-26.72

row,Structure (SMILES),INHIBITION [%]
1,CCCc1cc(CN(C)C2CC(C)(C)NC(C)(C)C2)n[nH]1,62.51
2,Cc1cn2c(n1)CCC(NC(=O)COCCOc1ccccc1)C2 (stereo unspecified),1.49
3,CCOc1ncccc1CNC(=O)c1cc(C)on1,22.75
4,O=c1[nH]c2cc3c(cc2cc1CN1CCCC1c1ccccn1)OCO3 (stereo unspecified),-8.01
5,Cc1cnn(CCCNC(=O)NC(C)C(=O)Nc2ccccc2)c1 (stereo unspecified),-17.39
6,O=C(c1ccc2nccnc2c1)N1CCN(CCO)[C@@H]2CS(=O)(=O)C[C@@H]21,14.82
7,Cc1cc2c(cc1C)OC1(C=C2)CCN(CC(=O)N2CCOCC2)CC1,54.2
8,CN(C)C(=O)CCCNC(=O)C(c1cccc(F)c1)N(C)C (stereo unspecified),-4.92
9,COc1cccc(C(=O)NCCCN2CCc3ccccc3C2)c1OC,51.32
10,COc1ccc2[nH]cc(CCNC(=O)C3CCCN(C(C)=O)C3)c2c1 (stereo unspecified),13.65
11,Cc1ccccc1CNC(=O)CN1CCN(Cc2nccn2C)CC1,-34.45
12,Cc1nccn1-c1nccnc1C1CCCN(C)C1 (stereo unspecified),1.75
13,COCCCNC(=O)C(C)n1nc(-c2ccco2)cc(N)c1=O (stereo unspecified),-1.32
14,Cc1cc(C)n(CC2CCCCN2CCC(=O)Nc2cc(C)on2)n1 (stereo unspecified),21.39
15,O=C(c1cccnc1Oc1ccc(Cl)cc1)N1CC[C@@H](O)C1,18.2
16,COc1ccc(C(=O)NS(=O)(=O)c2cccc(C#N)c2)cc1,66.2
17,Cc1cccc(-c2noc(CNC(C)Cn3cc(C)cn3)n2)c1 (stereo unspecified),-26.75
18,COc1c(C(=O)NCc2cccnc2)nnn1Cc1ccc(C)cc1,-19.47
19,CC1CCc2nc(O)c(C(=O)NCc3ccncc3)cc2C1 (stereo unspecified),1.06
20,CC(C)CCN(C)Cn1ncc2cn(-c3ccccc3)nc2c1=O,19.45
21,c1cc(CN2CCC(c3nnc4n3CCCCC4)CC2)c2nonc2c1,-60.89
22,CCSCc1cccc(NC(=O)N(C)Cc2ncnn2C)c1,72.05

row,Structure (SMILES),INHIBITION [%]
1,CC(Cn1cccn1)NCc1nc(-c2ccc3c(c2)OCO3)no1 (stereo unspecified),-35.26
2,Cc1nn(C)c(C)c1C1CCCN1Cc1cccc(C(N)=O)c1 (stereo unspecified),15.91
3,COc1cc(N2CCOC(c3ccc(F)cc3)C2)ncn1 (stereo unspecified),19.27
4,O=C(c1ccco1)N1CCCC1C1CCN(Cc2ccccc2)CC1 (stereo unspecified),3
5,CCn1cc(CN2CCN(CC(O)c3cc(C)ccc3C)CC2)c(C)n1 (stereo unspecified),-2.2
6,Cc1ccc(NC(=O)Cn2ccc3c(=O)n(C)ccc32)cc1F,41.86
7,N[C@H]1CN(CCCOc2ccccc2)C[C@@H]1C1CC1,18.64
8,COCCN1CC(Nc2nc(C(C)C)nc3c2cnn3C)CC1=O (stereo unspecified),57.34
9,COCCN1CCc2ccc(=O)n(Cc3csc(C)n3)c2CC1,-80.01
10,C[C@H]1CN2C[C@H](O)CC2CN1Cc1ccc2nccnc2c1 (stereo partly specified),-36.08
11,Cn1c(CCNC(=O)C2CCCN(C3CCOCC3)C2)n[nH]c1=O (stereo unspecified),-36.65
12,Cc1noc(C)c1C(=O)NCC(C)N(C)C (stereo unspecified),8.37
13,CC(C)C(=O)N1CCc2onc(C(=O)NCCN(C)C)c2C1,11.37
14,COc1ccc(OC)c(CN2CCC(c3cc(O)nc(C)n3)C2)c1 (stereo unspecified),-111.32
15,N#Cc1ccc(SCCOCCO)c(Cl)c1,53.63
16,CN(C)Cc1nc(C(C)(C)NC(=O)C2CC(=O)N(CC3CC3)C2)no1 (stereo unspecified),17.39
17,Cc1cc(CNc2ccnn2C)ccc1-n1cncn1,14.93
18,O=C1CC[C@H]2[C@H](CCN2C(=O)N2CCCC2)N1Cc1ccncc1,-61.95
19,CCCn1nc(C)c(CNC(=O)C2COc3c(cccc3OC)C2)c1C (stereo unspecified),18.57
20,CC(C)C(=O)NCc1ccccc1NS(=O)(=O)c1ccccc1,-1.56
21,O=C(CCc1nc2cc(Br)cnc2[nH]1)NCc1cccnc1,10.22
22,CC(Cn1cccn1)n1cnc2ccc(F)cc2c1=O (stereo unspecified),32.71

row,Structure (SMILES),INHIBITION [%]
1,c1ccc(COCC2CN(Cc3ccsc3)Cc3nccn3C2)nc1 (stereo unspecified),59.88
2,COCCC(=O)NCCn1nc(C2CCNC2)c2cccnc21 (stereo unspecified),49.9
3,CCOc1ccccc1C(=O)NC(CC(=O)O)c1cccs1 (stereo unspecified),-23.34
4,Fc1ccccc1-c1cccc(C2CCCN(C3CCOCC3)C2)n1 (stereo unspecified),25.4
5,Cc1nccn1-c1ccc(=O)n(CCNC(=O)c2ccncc2)n1,-45.03
6,Cc1ccc(C(=O)N2Cc3c(CN4CCCCC4)nn(C)c3C2)cc1C,-15.95
7,O=C1C[C@H]2[C@@H](CCN2C(=O)Cc2ccccc2)N1Cc1cccnc1,30.4
8,CCc1cnc(CN(C(C)=O)C2CCN(Cc3nccn3C)C2)o1 (stereo unspecified),10.22
9,O=c1[nH]c(-c2ccc(F)c(F)c2)nc2c1CCNC2,-18.12
10,CC(=O)c1ccc(CNC(=O)c2cc(C#N)cn2C)nc1C,-2.44
11,Cn1cc(CN2CC[C@@H](NS(C)(=O)=O)[C@@H]2Cc2cccnc2)cn1,-28.13
12,Cc1nn(C)c(C)c1C(C(=O)O)N1CCc2ccccc2C1 (stereo unspecified),11.33
13,O=C(O)C(c1ccc2c(c1)OCO2)N1CCCC1 (stereo unspecified),4.53
14,Cc1nc(CN2CCN(S(=O)(=O)N3CCCCC3)CC2)oc1C,54.44
15,COc1cccc(CN2CCCCCC2c2cccs2)c1O (stereo unspecified),4.47
16,O=C1CC(c2cccs2)c2snc(C(=O)O)c2N1 (stereo unspecified),-4.4
17,Cc1ccc(CN2CCOC3(CCCN(c4cccc(F)c4)C3)C2)o1 (stereo unspecified),22.15
18,O=C(CN1C=Nc2ccccc2S1(=O)=O)NCc1ccccc1,33.61
19,Cc1ccccc1OC1CCN(CC(=O)Nc2cn(C)nc2C)CC1,54.75
20,O=C(Nc1ccc(F)cc1)N1CCN(Cc2noc(C3CC3)n2)CC1,24.65
21,Cn1cc(CN2CCOC(c3cccc(-c4cncnc4)n3)C2)cn1 (stereo unspecified),0.12
22,Cc1cc(CC(C)NC(=O)Cc2cc(F)ccc2C)[nH]n1 (stereo unspecified),27.47

row,Structure (SMILES),INHIBITION [%]
1,Cc1nn(C)c(C)c1NC(=O)CN1CCCC1c1c(C)nn(C)c1C (stereo unspecified),23.42
2,COc1ccc(C(=O)N(Cc2cnn(C)c2)C(C)C)cc1OC(F)F,60.09
3,CCCNC(c1cccnc1)c1ccc(F)cc1F (stereo unspecified),-3.32
4,CC(C)c1nccn1C1CCCN(C(=O)CCc2cscn2)C1 (stereo unspecified),21.39
5,O=c1c2sccc2nc2n1CCN(Cc1ccsc1)CC2,63.66
6,Cc1sc(-c2ccco2)nc1C(=O)N(CC(N)=O)C1CCCC1,61.82
7,COCC[C@]1(O)CCN(Cc2nc(C)cs2)C[C@H]1C,-9.15
8,Cc1nn(Cn2ccc(C(=O)N3CCCCCC3)n2)c(C)c1Cl,7.68
9,COc1c(C2CCCN2C(=O)c2ccc(C(N)=O)s2)c(C)nn1C (stereo unspecified),-21.71
10,CNc1oc(COc2ccc3c(c2)OCO3)nc1C#N,-6.53
11,COCCO[C@@H]1CCN(C(=O)c2ccc[nH]2)[C@H]1Cc1cnn(C)c1,66.69
12,COc1ccc(Oc2nccnc2C2CCN(C(C)=O)CC2)cc1,12
13,CCn1nc(C)cc1C(=O)N1C[C@@H](CN(C)C)[C@@H](CO)C1,31.31
14,O=C(CC1CCCC1)NCCNCc1cccc2c1OCCO2,30.57
15,O=C(O)CC(CC(=O)N(Cc1ccsc1)C1CC1)c1cccs1 (stereo unspecified),1.06
16,CC1CCCN(C(=O)Cn2cc(I)cn2)C1 (stereo unspecified),37.18
17,c1ccn(Cc2nnc3n2CCCN(c2cnccn2)C3)c1,-11.68
18,CCn1c(N)nc2cc(C(=O)N3CCCOCC3)cnc21,40.47
